# Hits are enriched below; roughly 7.4% of the tested compounds scored in any of these assays.
# Rab9 prom act: Rab9 promoter activation | AID 485297 | Huh7 Rab9 promoter-luciferase reporter, luminescence, 24 h | 320,000 tested, 2.8% active | Potency, µM (series often up to 9.22 µM), without a hit: at the top dose activation, negative = inhibition, actives largely listed as activators; note: % of control where 0% means no effect; nearly all actives have a fitted effect of over 60% in size
#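 Luciferase signal after 10 min detection reagent at ambient indicates Rab9 promoter upregulation; stably transfected Huh7 cells were treated 24 h with compound in DMSO at 37 °C, 5% CO2.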
# NPC1 promoter act: activates the NPC1 promoter. Huh7 NPC1 promoter luciferase reporter, 24 h. Potency, µM (doses to about 9.22 µM), for inactives: at the top dose activation, actives largely listed as activators. 320,000 tested, 2.4% active. AID 485313; note: % of control where 0% means no effect; nearly all actives have a fitted effect of over 60% in size
#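 Luciferase expression driven by the NPC1 promoter was measured in stably transfected Huh7 cells after a 24 h compound incubation, using a luciferase reagent and a luminescence read.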
# ELG1 genotox: induces genotoxicity in HEK293T cells with luciferase-tagged ELG1 | HEK293T ELG1-luciferase reporter, luminescence, 16 h | 330,000 tested, 1.3% active | Potency, µM (series often up to 46 µM), for the others: at the highest dose activity change, positive = activation, actives largely listed as activators; note: % of control where 0% means no effect; nearly all actives have a fitted effect of over 60% in size
#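 After overnight (16 hr) compound treatment at 37 °C, ELG1-luciferase HEK293T cells were lysed with ONE-Glo; luminescence quantified 30 min later at room temperature.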
# SMN2 splice up: increases expression of the SMN2 splice variant. 210,000 tested, 2.8% active. Potency, µM (top dose mostly 46.1 µM), for inactives: at the top dose activity change, positive = activation, most hits filed as activators. AID 1458. HEK293 SMN2-luciferase splicing reporter, luminescence, 30-36 h; note: % of control where 0% means no effect; nearly all actives have a fitted effect of over 55% in size
#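 HEK293 cells carry an SMN2 minigene-luciferase reporter in which exon 7 inclusion puts luciferase in frame. Cells were seeded at 2000 cells/well, attached for 10-12 hours, then exposed to compounds for 30-36 hours at 37C before ONE-Glo luminescence.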
# FLuc modulator: firefly luciferase modulation, counter-screen for miR-21 project; purified FLuc, Km substrates, luminescence inhibition; Potency, µM (series often up to 57.5 µM), without a hit: top-dose activity change, negative = inhibition, hits mostly inhibitors; 360,000 tested, 6.9% active; AID 588342;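 note: plate controls were vehicle for no effect and reference inhibitor for full effect; nearly all actives have a fitted effect of over 55% in size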
# Target sequence (P08659 whole entry, looked up): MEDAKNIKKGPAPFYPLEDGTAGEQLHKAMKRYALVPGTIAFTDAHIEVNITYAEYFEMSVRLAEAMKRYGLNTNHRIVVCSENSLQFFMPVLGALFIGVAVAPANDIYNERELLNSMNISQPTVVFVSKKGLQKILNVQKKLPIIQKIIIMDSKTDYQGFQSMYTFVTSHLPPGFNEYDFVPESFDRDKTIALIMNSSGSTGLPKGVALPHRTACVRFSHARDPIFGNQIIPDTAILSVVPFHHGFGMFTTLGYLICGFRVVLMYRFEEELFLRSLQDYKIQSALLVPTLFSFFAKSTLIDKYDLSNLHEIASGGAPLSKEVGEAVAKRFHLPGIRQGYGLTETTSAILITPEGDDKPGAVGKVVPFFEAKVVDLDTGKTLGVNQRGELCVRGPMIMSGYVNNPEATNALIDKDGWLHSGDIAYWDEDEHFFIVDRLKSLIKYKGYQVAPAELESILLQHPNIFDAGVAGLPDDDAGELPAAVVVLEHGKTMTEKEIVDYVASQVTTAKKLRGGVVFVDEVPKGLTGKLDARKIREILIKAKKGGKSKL
#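 Purified P. pyralis luciferase, 10 nM final, with Km-level 10 uM D-luciferin and 10 uM ATP in 50 mM Tris acetate pH 7.5, 10 mM Mg acetate, 0.01% Tween-20, 0.05% BSA; 6-point qHTS titration about 60 µM downward; luminescence read.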
# Starred values were filed as active, the others as inactive; u = inconclusive; x = no result shown; [ ] = another dose, or the depositor's remark. Calls come from the whole dose curve; as a rule, active = well fitted curve in the direction sought with a large enough effect; inconclusive = small, poorly fitted or top-dose-only effect, or another doubt; inactive = no such curve, though single readings can be large; an effect the other way counts as inactive or inconclusive. Potency is the fitted concentration of half-maximal effect.
SMILES,Rab9 prom act,NPC1 promoter act,ELG1 genotox,SMN2 splice up,FLuc modulator
Cc1ccc(C(=O)Nc2nnc(SCC(=O)N3CCCc4ccccc43)s2)cc1,0.316µM*,u,u,u,0.151µM*
Cc1nc(NC(=O)c2ccccc2)sc1-c1csc(Nc2cccc(F)c2)n1,8.7%,-4.6%,-15.6%,-14.3%,13.5µM*
CCOC(=S)SCC(=O)O,x,x,x,-19.8%[9.22 µM],x
CCn1c2ccccc2c2c3ncc4cccn4c3ccc21,u,3.16µM*,11.6%,x,3.01µM*
COc1ccc2cc(-c3ccccc3)ncc2c1,0.447µM*,0.562µM*,2.91µM*,x,0.536µM*
Cc1ccccc1NC(=O)c1c(C)oc2ccc(O)c(CN3CCCC3)c12,x,x,x,3.9%,-1.2%
CCOC(=O)c1cnc2c(ccc3ccccc32)c1Nc1cccc(Cl)c1,x,x,x,-4.1%,-2.6%
Cc1ccc(N(CC(=O)NCCSc2ccccc2)S(=O)(=O)c2ccc(F)cc2)cc1,x,x,x,-40.1%,2.7%
Cc1cc(-c2nnc(-c3cccc(C(F)(F)F)c3)o2)no1,u,u,15.2%,x,16.9µM*
CCOc1ccc2nc(NC(=O)C3CCN(C(=O)c4ccco4)CC3)sc2c1,u,u,u,x,15.1µM*
COCCn1c(C)cc(C(=O)CSc2ccc(NC(C)=O)cc2)c1C,2µM*,u,u,-42.0%,u
O=C(NC1=NCCS1)c1cccc(OC(F)F)c1,1.26µM*,2.24µM*,5.8µM*,11.2µM*,12µM*
c1cncc(-c2nnc(-c3cccnc3)nn2)c1,4.8%,16.4%,-3.9%,-89.8%,u
Nc1nc(CSC(=S)N2CCN(c3ccccc3)CC2)nc(Nc2ccc(F)cc2)n1,2.0%,-3.7%,-10.6%,x,0.8%
CCc1ccc(C(=O)CN2C(=O)NC3(CCOc4ccccc43)C2=O)s1 (stereo not given),1.4%,-2.7%,0.7%,x,16.9µM*
Cc1cc(-c2cc(-c3ccccc3)on2)nc(NC2CCCC2)n1,0.3%,7.8%,2.8%,x,u
O=C(CCCOc1ccc(Cl)cc1Cl)Nc1ccccc1C(=O)O,3.55µM*,2.51µM*,16.8%,x,8.49µM*
O=C(Nc1cc(Cl)ccc1-n1cncn1)c1ccc([N+](=O)[O-])o1,-6.9%,-18.1%,-16.8%,x,2.0%
CCc1c(C)nc(SCC(N)=O)c(C#N)c1C,7.2%,-0.2%,-0.2%,2.4%,3.8%
C=CCN=c1scc(-c2ccccc2)n1/N=C/c1ccccn1,1.26µM*,2µM*,u,4.47µM*,2.39µM*
O=C(COc1ccc(Br)cc1)NCCNC(=O)c1ccncc1,3.6%,-0.1%,-3.5%,x,2.8%
NC(=O)c1cc([N+](=O)[O-])ccc1NCc1cnccn1,-1.0%,0.6%,1.6%,x,2.2%
CCOC(=O)/C(C#N)=C/c1ccc(-c2ccc(C)cc2)o1,x,x,x,10.2%,3.79µM*
NS(=O)(=O)c1ccc(N/C=C\C(=O)c2ccc3ccccc3c2)cc1,3.5%,7.3%,3.7%,0.6%,2.5%
Clc1ccc(/C=C/c2nc3ccccc3[nH]2)c(Cl)c1,0.398µM*,0.708µM*,u,0.562µM*,0.0675µM*
SMILES,Rab9 prom act,NPC1 promoter act,ELG1 genotox,SMN2 splice up,FLuc modulator
Cc1nc2c(s1)sc1ccccc12,6.6%,12.4%,13.2%,-6.3%,23.9µM*
CC(=O)Nc1ccc2c(c1)nc(CCNC(=O)c1ccccc1)n2C,0.2%,4.7%,0.8%,-17.3%,-5.0%
CCOc1cc(C(=O)Nc2ccc(NC(=O)c3cc4ccccc4o3)c(OC)c2)cc(OCC)c1OCC,x,x,x,0.3%,-7.2%
Cc1nn(-c2ccccc2)c(Cl)c1/C=N/O,0.2%,-6.1%,7.8%,u,u
CC[n+]1ccc(/C=C/c2ccc(N(C)C)cc2)c2ccccc21,-60.9%,-37.7%,-7.1%,x,23.9µM*
CCOC(=O)Cc1csc(NC(=O)c2ccc3ccccc3n2)n1,1µM*,1.58µM*,-6.8%,x,15.1µM*
CCc1cc2c(SCC(=O)c3cccs3)ncnc2s1,7.3%,22.1%,23.1µM*,u,-11.8%
Cn1c(=O)n(C)c2cc(N3CCOCC3)c(NS(=O)(=O)c3ccc(C(C)(C)C)cc3)cc21,x,x,x,-3.9%,-1.4%
CN(C)c1ccc(CNC(=O)C2(C)C=CCN2C(=O)c2ccccc2)cc1 (stereo not given),x,x,x,15.8µM*,x
Cc1cc(NC(=O)c2ccc3c(c2)OCO3)ccc1NC(=O)c1ccco1,12.3%,11.5%,2.7%,17.1%,21.3µM*
COc1ccc(-n2c(C)cc(/C=C3/SC(=S)N(C)C3=O)c2C)cc1,u,u,10.3µM*,-19.1%,3.38µM*
C=CCn1c(C)cc(C(=O)CSc2ccc(NC(C)=O)cc2)c1C,0.316µM*,0.501µM*,u,-51.5%,16.9µM*
COC(=O)Cc1ccc(NC(=O)c2ccc(C(C)(C)C)cc2)cc1,-19.2%,-29.2%,-22.6%,-86.9%,1.35µM*
COc1ccc(C)cc1NC(=O)CN1c2ccccc2S(=O)(=O)c2ccccc21,x,x,x,x,-6.2%
O=C(CSC1=NCCS1)Nc1ccc2ccccc2c1,18.3%,17.5%,2.6%,x,16.9µM*
Cc1cc(C(=O)N/N=C\c2cc(C(C)(C)C)ccc2O)n[nH]1,-29.2%,-31.1%,u,x,23.9µM*
CCc1ccc(NC(=O)C(=O)N/N=C(\C)CC(=O)Nc2ccc(OC)cc2)cc1,-0.5%,0.0%,6.5%,0.8%,u
Cc1ccc(N2C(S)=C(C#N)C(=O)NC23CCCCC3)cc1,-4.5%,-2.3%,1.0%,19.0%,16.9µM*
Oc1ccc(-c2cnc(-c3ccc(O)cc3)nc2)cc1,u,1.12µM*,2.91µM*,x,1.07µM*
O=C(NCc1cccnc1)Nc1ccc(Cl)cc1Cl,0.0%,-2.3%,-5.5%,x,-6.1%
CCN(Cc1ccccc1)C(=O)c1ccc(CNS(=O)(=O)c2ccc(C)cc2)cc1,-5.7%,-1.8%,0.7%,-40.5%,4.5%
COc1ccc(-c2cc(C(=O)Nc3ccccc3)on2)cc1,3.0%,0.0%,u,u,0.536µM*
COc1ccc(NC(=O)CNC(=O)Cn2ccc3ccccc3c2=O)cc1OC,x,x,x,19.6%,-1.7%
CSCCC(N=C1NS(=O)(=O)c2ccccc21)C(=O)N1CCCC(C(N)=O)C1 (stereo not given),-2.4%,1.3%,0.8%,x,u
Nc1[nH]c(N=NC(=O)c2ccc(Cl)cc2)c2ccccc12,20.0%,17.7%,2.0%,u,u
SMILES,Rab9 prom act,NPC1 promoter act,ELG1 genotox,SMN2 splice up,FLuc modulator
O=C(c1ccncc1)N1CCN(S(=O)(=O)c2ccccc2Br)CC1,7.0%,-11.6%,-0.3%,x,-0.9%
COc1ccccc1NC(=O)Nc1nc(CC(=O)NCc2cccnc2)cs1,1.0%,-4.4%,0.1%,x,u
CC(C)CCN1CCN(Cc2coc3ccccc3c2=O)CC1CCO (stereo not given),-0.6%,-7.1%,7.9%,x,0.9%
COc1ccc2c(c1OC)C(=O)OC2Nc1nc(-c2cc3ccccc3oc2=O)cs1 (stereo not given),0.447µM*,0.891µM*,u,2.24µM*,8.49µM*
N#CC1=C(N)Oc2cc3c(cc2C1c1ccc(Cl)cc1)OCO3 (stereo not given),-1.2%,-3.8%,-1.6%,25.1µM*,-2.0%
Cc1ccc2c(COC(=O)CNC(=O)c3ccco3)cc(=O)oc2c1C,x,x,-2.8%,x,x

# Screening data from PubChem.
